# Where “and” joins values, the source holds several entries; their conditions need not be identical. Equal values may be shown once.
# Columns and labels:
# [1] = biological target: Protein kinase C gamma type (Homo sapiens) (UniProt P05129); details: at 1 µM;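 also: each value is an averaged percent inhibition of the enzyme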
# [2] = biological target: T1, Protein kinase C iota type (Homo sapiens) (UniProt P41743); details: at 0.1 µM
# T1 sequence (whole entry): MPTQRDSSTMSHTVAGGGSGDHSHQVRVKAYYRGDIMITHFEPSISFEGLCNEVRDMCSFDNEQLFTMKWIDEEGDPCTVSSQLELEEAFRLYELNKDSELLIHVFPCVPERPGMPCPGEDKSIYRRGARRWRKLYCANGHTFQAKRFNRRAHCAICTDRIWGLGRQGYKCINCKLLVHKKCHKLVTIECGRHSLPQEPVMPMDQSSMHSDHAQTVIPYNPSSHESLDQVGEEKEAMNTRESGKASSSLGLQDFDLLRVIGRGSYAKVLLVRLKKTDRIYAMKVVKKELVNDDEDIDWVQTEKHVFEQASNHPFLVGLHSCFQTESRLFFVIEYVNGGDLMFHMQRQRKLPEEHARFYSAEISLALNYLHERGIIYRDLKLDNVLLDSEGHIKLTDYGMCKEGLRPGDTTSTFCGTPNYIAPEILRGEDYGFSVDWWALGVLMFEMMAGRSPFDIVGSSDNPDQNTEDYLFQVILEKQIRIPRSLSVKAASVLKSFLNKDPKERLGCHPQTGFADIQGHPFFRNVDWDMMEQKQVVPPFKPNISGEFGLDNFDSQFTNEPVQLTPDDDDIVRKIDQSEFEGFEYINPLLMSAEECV
# [3] = biological target: T1, Protein kinase C iota type (Homo sapiens); details: at 1 µM
# [4] = biological target: Protein kinase C theta type (Homo sapiens) (UniProt Q04759); details: at 0.1 µM
# [5] = biological target: Protein kinase C theta type (Homo sapiens) (UniProt Q04759); details: at 1 µM
# [6] = biological target: Protein kinase C beta type (Homo sapiens) (UniProt P05771); details: at 0.1 µM
# [7] = biological target: Protein kinase C beta type (Homo sapiens) (UniProt P05771); details: at 1 µM
# [8] = biological target: T2, Serine/threonine-protein kinase D1 (Homo sapiens) (UniProt Q15139); details: at 0.1 µM
# T2 sequence (whole entry): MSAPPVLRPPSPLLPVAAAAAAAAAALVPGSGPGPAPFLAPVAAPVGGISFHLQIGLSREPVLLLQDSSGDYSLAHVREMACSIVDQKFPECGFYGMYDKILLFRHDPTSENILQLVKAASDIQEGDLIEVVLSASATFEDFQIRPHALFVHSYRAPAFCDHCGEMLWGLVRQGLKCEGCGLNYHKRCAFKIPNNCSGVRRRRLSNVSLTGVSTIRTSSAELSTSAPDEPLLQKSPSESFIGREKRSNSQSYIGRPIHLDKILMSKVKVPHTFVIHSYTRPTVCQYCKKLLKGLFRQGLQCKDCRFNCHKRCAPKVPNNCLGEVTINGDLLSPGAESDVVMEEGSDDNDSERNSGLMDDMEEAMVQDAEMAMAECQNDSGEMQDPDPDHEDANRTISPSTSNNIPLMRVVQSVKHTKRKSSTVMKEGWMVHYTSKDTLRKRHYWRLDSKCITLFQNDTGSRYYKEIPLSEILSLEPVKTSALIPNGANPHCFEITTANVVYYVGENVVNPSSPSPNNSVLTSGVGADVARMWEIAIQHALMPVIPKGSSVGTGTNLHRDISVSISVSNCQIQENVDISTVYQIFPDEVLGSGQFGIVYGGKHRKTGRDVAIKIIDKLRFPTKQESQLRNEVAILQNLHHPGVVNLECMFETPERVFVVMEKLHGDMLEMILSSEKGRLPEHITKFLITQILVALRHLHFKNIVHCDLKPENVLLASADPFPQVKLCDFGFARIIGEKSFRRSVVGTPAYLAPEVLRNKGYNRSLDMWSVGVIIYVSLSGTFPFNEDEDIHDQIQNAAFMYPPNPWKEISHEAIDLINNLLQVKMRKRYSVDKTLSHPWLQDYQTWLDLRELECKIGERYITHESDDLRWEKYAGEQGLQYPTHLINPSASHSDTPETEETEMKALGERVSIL
# [9] = biological target: T2, Serine/threonine-protein kinase D1 (Homo sapiens); details: at 1 µM
# [10] = biological target: T3, Serine/threonine-protein kinase D2 (Homo sapiens) (UniProt Q9BZL6); details: at 0.1 µM;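 also: reported percent inhibition values are means, part of the GSK PKIS kinase panel screen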
# T3 sequence (whole entry): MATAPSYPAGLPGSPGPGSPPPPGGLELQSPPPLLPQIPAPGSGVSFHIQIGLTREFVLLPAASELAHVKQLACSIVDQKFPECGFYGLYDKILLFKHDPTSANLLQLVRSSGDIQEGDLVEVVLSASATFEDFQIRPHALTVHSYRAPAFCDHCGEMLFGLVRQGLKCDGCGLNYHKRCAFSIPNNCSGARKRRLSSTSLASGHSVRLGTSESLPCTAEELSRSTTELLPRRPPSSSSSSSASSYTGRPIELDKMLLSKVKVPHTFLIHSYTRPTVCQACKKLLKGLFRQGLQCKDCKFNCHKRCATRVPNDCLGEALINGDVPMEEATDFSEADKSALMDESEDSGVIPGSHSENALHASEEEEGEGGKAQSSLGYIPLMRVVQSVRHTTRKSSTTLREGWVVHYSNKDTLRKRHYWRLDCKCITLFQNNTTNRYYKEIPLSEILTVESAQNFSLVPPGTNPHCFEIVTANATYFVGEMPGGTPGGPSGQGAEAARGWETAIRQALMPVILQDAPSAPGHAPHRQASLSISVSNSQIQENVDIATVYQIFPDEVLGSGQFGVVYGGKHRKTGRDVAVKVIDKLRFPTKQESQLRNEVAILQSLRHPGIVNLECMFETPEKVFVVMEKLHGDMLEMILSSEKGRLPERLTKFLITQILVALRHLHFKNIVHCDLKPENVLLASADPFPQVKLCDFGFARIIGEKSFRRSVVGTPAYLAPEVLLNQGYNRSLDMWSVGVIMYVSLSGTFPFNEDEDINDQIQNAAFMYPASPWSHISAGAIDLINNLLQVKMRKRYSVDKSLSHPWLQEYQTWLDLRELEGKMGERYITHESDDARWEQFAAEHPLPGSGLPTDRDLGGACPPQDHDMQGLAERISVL
# Sequence of Protein kinase C theta type (Homo sapiens) (Q04759 whole entry, looked up): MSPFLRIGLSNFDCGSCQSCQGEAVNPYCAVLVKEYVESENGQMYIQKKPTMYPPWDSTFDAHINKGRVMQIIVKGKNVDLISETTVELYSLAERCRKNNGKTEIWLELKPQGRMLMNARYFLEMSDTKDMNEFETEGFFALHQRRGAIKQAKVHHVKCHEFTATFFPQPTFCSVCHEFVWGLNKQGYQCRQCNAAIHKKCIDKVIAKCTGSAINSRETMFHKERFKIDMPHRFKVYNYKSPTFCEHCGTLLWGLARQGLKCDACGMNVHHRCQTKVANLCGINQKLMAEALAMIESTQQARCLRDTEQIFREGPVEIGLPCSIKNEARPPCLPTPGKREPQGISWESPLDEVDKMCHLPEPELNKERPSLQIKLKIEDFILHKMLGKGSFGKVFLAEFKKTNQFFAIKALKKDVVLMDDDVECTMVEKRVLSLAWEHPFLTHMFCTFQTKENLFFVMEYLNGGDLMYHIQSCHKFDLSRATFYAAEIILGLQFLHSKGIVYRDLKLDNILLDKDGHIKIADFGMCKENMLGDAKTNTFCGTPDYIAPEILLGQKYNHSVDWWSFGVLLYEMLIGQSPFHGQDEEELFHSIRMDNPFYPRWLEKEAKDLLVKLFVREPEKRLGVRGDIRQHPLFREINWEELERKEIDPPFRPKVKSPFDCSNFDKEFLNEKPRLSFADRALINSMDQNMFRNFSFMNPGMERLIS
# Sequence of Protein kinase C beta type (Homo sapiens) (P05771 2-671 limits assumed): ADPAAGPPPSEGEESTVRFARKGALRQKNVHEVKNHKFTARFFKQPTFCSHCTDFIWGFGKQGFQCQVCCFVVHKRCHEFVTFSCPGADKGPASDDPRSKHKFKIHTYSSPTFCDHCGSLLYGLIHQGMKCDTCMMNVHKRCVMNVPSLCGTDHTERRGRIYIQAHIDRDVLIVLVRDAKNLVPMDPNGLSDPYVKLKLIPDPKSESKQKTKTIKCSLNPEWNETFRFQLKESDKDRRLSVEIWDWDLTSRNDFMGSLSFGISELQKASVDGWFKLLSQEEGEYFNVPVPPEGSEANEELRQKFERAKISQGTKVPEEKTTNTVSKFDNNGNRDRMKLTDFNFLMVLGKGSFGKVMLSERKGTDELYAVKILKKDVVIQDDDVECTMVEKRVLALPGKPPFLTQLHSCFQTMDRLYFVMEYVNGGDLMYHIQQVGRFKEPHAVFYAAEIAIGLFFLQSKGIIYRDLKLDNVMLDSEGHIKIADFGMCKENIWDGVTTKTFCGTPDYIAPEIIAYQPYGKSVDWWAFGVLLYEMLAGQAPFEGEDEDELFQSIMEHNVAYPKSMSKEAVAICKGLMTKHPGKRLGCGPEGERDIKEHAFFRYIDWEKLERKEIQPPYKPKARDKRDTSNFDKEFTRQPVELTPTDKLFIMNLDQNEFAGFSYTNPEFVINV
SMILES,inhibition [1],inhibition [2],inhibition [3],inhibition [4],inhibition [5],inhibition [6],inhibition [7],inhibition [8],inhibition [9],inhibition [10]
O=C(Nc1n[nH]c2nnc(-c3cccnc3)cc12)C1CC1,2.11%,-0.5%,-0.56%,-0.08%,0.79%,0.49%,3.21%,-0.5%,0.81%,-1.06%
COc1ccc2ncn(-c3cc(O[C@H](C)c4ccccc4C(F)(F)F)c(C(N)=O)s3)c2c1,3.02%,-1.03%,-0.45%,-0.16%,-0.58%,-0.24%,0.08%,-0.46%,0.62%,2.18%
CNC(=O)c1ncccc1Nc1nc(Nc2cc3c(cc2OC)CCCN3C(=O)CN(C)C)nc2[nH]ccc12,20.5%,1.89%,2.01%,1.94%,5.49%,1.44%,7.12%,5.48%,24.5%,7.16%
NS(=O)(=O)c1ccc(N/N=C2\C(=O)Nc3cccc(CCc4ccncc4)c32)cc1,-0.16%,0.18%,1.06%,0.33%,-0.34%,-0.03%,0.05%,1.18%,1.94%,0.05%
CC1=C(C(=O)Nc2ccc3[nH]nc(C)c3c2)C(c2ccc(C(F)(F)F)cc2)CC(=O)N1 (stereo not given),6.95%,1.92%,2.85%,2.33%,6.09%,0.62%,1.95%,2.86%,8.82%,2.82%
CCCNc1cccc(-n2ncc3c(N/N=C/c4ccncc4)ncnc32)c1,5.49%,3.86%,12.5%,1.36%,2.98%,3.39%,3.89%,2.19%,1.22%,-2.37%
COC(=O)Nc1nc2ccc(Oc3ccc(NC(=O)Nc4cc(C(F)(F)F)ccc4F)cc3)cc2s1,0.59%,-0.25%,0.66%,-0.27%,-1.1%,-0.19%,-0.04%,0.06%,0.84%,-0.61%
COc1ccc(-c2nn3ncccc3c2-c2ccnc(Nc3ccc(F)c(F)c3)n2)cc1,6.44%,1.96%,0.63%,2.86%,7.77%,1.81%,3.24%,4.47%,5.19%,3.52%
CS(=O)(=O)Nc1ccc(-c2ccc3c(NC(=O)C4CC4)n[nH]c3c2)cc1,4.43%,0.75%,3.13%,1.56%,-0.36%,1.18%,1.78%,2.7%,4.68%,3.14%
Cc1nnc(-c2cccc(-c3ccc(C(=O)NCC4CC4)cc3)c2)o1,5.25%,2.19%,1.94%,3.27%,5.18%,1.13%,2.65%,4.9%,9.11%,5.08%
Fc1ccc(Nc2nccc(-c3c(-c4ccc(C(F)(F)F)cc4)nn4ncccc34)n2)cc1F,4.39%,0.34%,3.68%,1.71%,0.47%,0.7%,0.3%,3.32%,5.39%,3.45%
CC1=C(C(=O)Nc2ccc3[nH]ncc3c2)C(c2ccc(F)cc2)N=C(c2ccc(C(F)(F)F)nc2)N1 (stereo not given),3.28%,1%,1.59%,1.3%,1.01%,4.27%,0.68%,2.04%,3.26%,2.6%
Nc1nonc1-c1nc2cnccc2n1C1CC1,16.4% and 14.8%,1.95% and 3.2%,14.8% and 15.6%,8.24% and 7.85%,38.7% and 40.1%,7.25% and 6.7%,31.2% and 31.3%,4% and 0.29%,22.3% and 23.2%,4% and 0.3%
FC(F)(F)CNc1nccc(-c2cnn3ncccc23)n1,-1.39%,1.84%,1.19%,1.1%,1.36%,0.94%,1.72%,3.65%,5.03%,3.32%
CCn1c(-c2nonc2N)nc2cncc(C(=O)NCCNC)c21,35.3%,9.63%,40%,8.91%,39.2%,21.1%,61%,5.32%,8.53%,5.41%
O=C1Nc2ccccc2/C1=C1\CCc2cc(O)ccc21,2.98%,2.01%,4.09%,2.42%,4.05%,1.94%,1.69%,5.09%,18.2%,6.34%

SMILES,inhibition [1],inhibition [2],inhibition [3],inhibition [4],inhibition [5],inhibition [6],inhibition [7],inhibition [8],inhibition [9],inhibition [10]
COc1cc(N2CCN(C(C)C)CC2)ccc1Nc1nc(Nc2cccc(F)c2C(=O)O)c2cc[nH]c2n1,5.49%,0.72%,0.65%,2.48%,3.08%,1.66%,2.08%,3.89%,6.58%,3.65%
O=C(O[C@H]1CN[C@H](C#Cc2cc3ncnc(Nc4ccc5c(cnn5Cc5ccccc5)c4)c3s2)C1)N1CCOCC1,1.11%,-1.84%,-0.97%,-0.32%,-1.1%,-0.16%,-0.06%,2.57%,1.38%,1.01%
COc1c(C(N)=O)cc(-c2ccc(Cl)cc2)cc1-c1ccc(S(N)(=O)=O)cc1,4.7%,1%,0.99%,2.35%,3.92%,1.11%,3.56%,4.74%,5.66%,3.83%
CCS(=O)(=O)c1ccc(OC)c(Nc2ncc(-c3cccc(C(C)=O)c3)o2)c1,1.69%,1.79%,-0.79%,2.27%,3.34%,1.16%,1.89%,2.32%,2.22%,2.04%
Nc1nccc(-c2c(-c3ccc(F)cc3)ncn2C2CCNCC2)n1,8.84% and 8.7%,-1.01% and 0.25%,0.48% and 1.35%,-1.64% and -0.14%,-0.41% and 0.45%,3.39% and 5.75%,28.4% and 33.6%,-0.71% and 3.19%,26.6% and 34.1%,-0.79% and 3.35%
Fc1cccc(COc2ccc(Nc3ncncc3C#Cc3ccccc3)cc2Cl)c1,4.55%,1.11%,0.75%,3.42%,4.89%,0.66%,1.48%,4.73%,7.41%,5.16%
CN(c1ccc(NC(=O)NCCN2CCOCC2)cc1)c1ccnc(Nc2ccc(CS(C)(=O)=O)cc2)n1,4.99%,2.77%,2.1%,2.63%,3.43%,0.67%,-0.33%,2.05%,1.78%,2%
COc1cccc(-n2ncc3c(N/N=C/c4ccc(C(=O)NCCN(C)C)cc4)ncnc32)c1,4.05%,2.38%,10.3%,1.61%,1.46%,1.88%,17.7%,2.09%,7.26%,2.5%
NS(=O)(=O)c1ccc(N/N=C2\C(=O)Nc3ccc(C(=O)NCc4ccncc4)cc32)cc1,6.61%,-9.87%,1.34%,3.98%,8.38%,1.7%,4.09%,3.88%,24.4%,6.54%
CN1CCN(Cc2ccc(-c3cc4ncnc(Nc5ccc(OCc6cccc(F)c6)c(Cl)c5)c4s3)o2)CC1,1.46% and 6.95%,1.42% and 1.16%,1.76% and 1.19%,1.25% and 2.92%,0.89% and 4.95%,0.98% and 1.08%,2.27% and 3.9%,3.21% and 5.57%,6.44% and 7.02%,2.14% and 5.13%
COc1ccc(Nc2ncc(-c3ccccc3)o2)cc1OC,1.49%,-0.08%,0.61%,-0.85%,-0.93%,-0.24%,1.4%,0.41%,2.5%,0.6%
CN1CCC(n2cnc(-c3ccc(F)cc3)c2-c2ccnc(NCCO)n2)CC1,5.6%,1.02%,1.08%,3.59%,5.13%,1.17%,7.68%,5.8%,14.6%,4.75%
COC(=O)Nc1nc2cc(Oc3ccc(NC(=O)Nc4ccccc4)cc3)ccc2[nH]1,4.89%,-0.48%,-0.69%,1.38%,2.87%,0.28%,0.72%,2.86%,3.15%,2.3%
CS(=O)(=O)CCNCc1ccoc1-c1ccc2ncnc(Nc3ccc(OCc4ccccc4)cc3)c2c1,0.87%,0.27%,-1.03%,-0.2%,0.08%,-0.23%,0.72%,1.6%,2.33%,1.46%
NS(=O)(=O)c1cccc(N/C=C2\C(=O)Nc3ccccc32)c1,3.27%,1.82%,2.43%,2.17%,1.6%,1.9%,3.11%,3.72%,11%,3.88%

# From ChEMBL document CHEMBL1961873, “Compounds: GSK PKIS; Assays: Nanosyn kinase panel” (2012)
